# Test results reported in PubChem BioAssay AID1117279 (The Scripps Research Institute Molecular Screening Center, 2014).
# Out of some 1,100 compounds screened, about 40 (4%) were called active.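 Rule for the calls: active = average inhibition above the solvent-only control wells' mean plus 3 SD (cut at about 15% in these data); inactive = the rest.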 These entries were drawn from the full list.
# Assay: compounds lowering TTR transcription reporter in HuH7 – cell-based, luminescence, HuH7 hepatoma, counter-screen for TTR transcription activator project (AID 1117279);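 note: 0% = cells with DMSO only and 100% = cells with inhibitor control FD; inhibitors lower well luminescence so higher value means more inhibition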
# Conditions: HuH7 TTR promoter-Gaussia luciferase reporter, at 16.7 µM, stronger effect = higher value
row,SMILES,inhibition
1,O=C(CCC(=O)c1cccs1)NCc1ccccc1,-6.29% (inactive)
2,CCCCN(C)CCNC(=O)C1CCCN(S(=O)(=O)c2cccc3nsnc23)C1 (stereo unspecified),-18% (inactive)
3,O=C(NNC1=NCCC1)c1cccc(S(=O)(=O)N2CCCCC2)c1,-4.93% (inactive)
4,O=C(CS(=O)(=O)c1ccccc1)Nc1ccc(S(=O)(=O)Nc2ccccn2)cc1,-15.3% (inactive)
5,C(=N\n1cnnc1)/c1cccnc1,-6.37% (inactive)
6,Cc1cccc(N2C(=O)CC(SC(N)=Nc3ccccc3)C2=O)c1 (stereo unspecified),-9.09% (inactive)
7,Nc1nc(SCC(=O)Nc2ccc(Cl)c([N+](=O)[O-])c2)n[nH]1,-10% (inactive)
8,CCOc1ccc(NC(=O)COc2ccc(S(=O)(=O)N3CCCC3)cc2)cc1,-11.3% (inactive)
9,Cn1cc(CN2CCCC(CO)C2)c(-c2ccc(Oc3ccccc3)cc2)n1 (stereo unspecified),-9.5% (inactive)
10,COC(=O)c1cnn2c(C(F)(F)F)cc(-c3ccco3)nc12,2.2% (inactive)
11,CC(C)(C)C1CCC(OC(=O)CCC(=O)Nc2ccccc2)CC1 (stereo unspecified),-7.82% (inactive)
12,O=S(=O)(NCCCN1CCOCC1)c1ccc(F)c(Cl)c1,-2.54% (inactive)
13,O=C(NCCCNC(=O)c1ccccc1Cl)c1cnccn1,-8.25% (inactive)
14,CCOC(=O)c1c(-c2ccccc2)oc2ccc(OCC(N)=O)cc12,-17.5% (inactive)
15,Cc1nc(-c2ccc(Cl)cc2)sc1C(=O)NN,-6.37% (inactive)
16,COc1ccc(C2c3ccc(O)cc3Oc3ncn(CCCO)c(=N)c32)cc1OC (stereo unspecified),-4.61% (inactive)
17,Cc1c(C#N)c(NC(=O)c2ccccc2)n(Cc2ccccc2)c1C,-8.18% (inactive)
18,Cc1ccccc1/[N+]([O-])=C/c1ccncc1,-5.47% (inactive)
19,CCCCOCCCNC(=O)C[C@H]1C[C@@]2(C(=O)OC)C(=C[C@H](C(C)(C)C)O[C@@H]2C)N(CCc2ccc(OC)c(OC)c2)C1=O,-3.28% (inactive)
20,Cc1ccc(CN2CCCOCCS2(=O)=O)cc1,-6.05% (inactive)
21,O=C(O)Cn1c(Cc2ccccc2)nc2ccccc21,-10% (inactive)
22,Cc1c(NS(=O)(=O)c2ccc(NC3CCCC3)c([N+](=O)[O-])c2)c(=O)n(-c2ccccc2)n1C,17.4% (active)
23,CC(C)NC(=O)c1ccc(Sc2ccccc2)c([N+](=O)[O-])c1,-1.16% (inactive)
24,COc1ccccc1N1CCN(Cc2cc(OC)c3c(c2)OCO3)CC1,-8.45% (inactive)
25,Brc1ccc(/C=N/N2CCN(C3c4ccccc4-c4ccccc43)CC2)s1,-10.1% (inactive)
26,O=C(NNC(=O)c1cc(S(=O)(=O)N2CCCCC2)ccc1Cl)c1ccccc1O,-22.3% (inactive)

row,SMILES,inhibition
1,Cc1cc(C)c2nc3nc(C)cc(C)c3c(N)c2c1,-40.1% (inactive)
2,O=C(Nc1ccccc1C(=O)N1CCCCCC1)c1ccccc1Cl,-17.5% (inactive)
3,O=C(O)C1OC(C(=O)O)C2C1C(F)(F)C2(F)F (stereo unspecified),-13.2% (inactive)
4,C/C(CC(=O)Nc1ccc(N(C)C)cc1)=N\NC(=O)c1ccccc1F,-16.7% (inactive)
5,Cc1cc(C)c(C#N)c(N2CCC(C(N)=O)CC2)n1,-15.2% (inactive)
6,C=C1C(C(C)C)N(C)C2=NC(c3ccccc3)CC(=O)N12 (stereo unspecified),-4.18% (inactive)
7,CCOC(=O)c1cc(-c2ccc(Cl)s2)nc2c1c(C)nn2C,-14.6% (inactive)
8,O=C1c2cccc(OCC(=O)N3N=C(c4cccs4)CC3c3ccc(F)cc3)c2CCN1Cc1ccccc1 (stereo unspecified),9.54% (inactive)
9,CCCCCc1ccc(-c2cn(Cc3ccc4ccccc4c3)nn2)cc1,-10.2% (inactive)
10,CCCCc1cc(=O)oc2cc(C)cc(OCc3nn[nH]n3)c12,-25.9% (inactive)
11,COc1ccc(-c2oc3ncn(Cc4ccco4)c(=N)c3c2-c2ccc(OC)cc2)cc1,1.5% (inactive)
12,N#Cc1cccc(CN2CCC(=O)N(CCO)CC2)c1,-7.6% (inactive)
13,CCOc1ccc(N=C2NC(=O)S/C2=C\c2ccc(O)cc2)cc1,24.4% (active)
14,COc1cccc(-c2cnc(C(O)c3ccccc3OC)[nH]2)c1 (stereo unspecified),-13.2% (inactive)
15,Cc1cccc(C)c1NC(=O)CN1C(=O)C(C)Oc2ccccc21 (stereo unspecified),1.63% (inactive)
16,O=S(=O)(NCc1ccccc1Br)c1ccccc1Br,6.86% (inactive)
17,CCOc1ccccc1NC(=O)COc1ccc(S(=O)(=O)N2CCCC2)cc1,-35.5% (inactive)
18,COc1ccc(S(=O)(=O)NCC(=O)NCc2cc(=O)n(C)c(=O)n2C)cc1F,-4.59% (inactive)
19,CSCCC(NC(N)=O)C(=O)N(C)CC(=O)Nc1ccc(C)cc1 (stereo unspecified),-0.9% (inactive)
20,C[C@H](NC(=O)C1CCN(S(=O)(=O)c2ccccc2)CC1)C(=O)NCc1ccccc1,-13.1% (inactive)
21,N=c1ccn(CC(=O)NC(N)=O)c2ccccc12,-11.8% (inactive)
22,COc1cc(N2C(=O)CC3(CCCC3)CC2=O)cc(OC)c1OC,-8.06% (inactive)
23,COc1cc(C(C)=O)ccc1OC(C)C(=O)Nc1ccc(S(=O)(=O)N2CCCC2)cc1 (stereo unspecified),-21.8% (inactive)
24,O=C(Nc1cccc(O)c1)c1ccc(C(=O)c2ccccc2)o1,-11.2% (inactive)
25,O=C(NC(=O)c1ccccc1N1CCCCC1)Nc1ccc(Br)cc1,-2.62% (inactive)
